Data as given in PubChem BioAssay.
Active and inactive are the calls of the source.

Columns and labels:
[1] = test system: Plasmodium falciparum Sir2 (PF13_0152, Sir2A); test: Plasmodium falciparum Sir2A binding compounds – biochemical, small-molecule microarray, 635 nm fluorescence, primary screen (AID 1098); settings: fluorescence 635 nm, higher = more signal;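 further: score merges spot fluorescence intensity with its signal-to-noise ratio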
[2] = probe aDKK1 binding to arrayed compounds – biochemical, biotinylated probe, 635/667 nm fluorescence, primary screen (AID 1099); settings: small-molecule microarray, higher = more signal;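 further: score merges 667nm spot fluorescence with signal to noise across triplicate slides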
[3] = probe aCHRDL2 binding to arrayed compounds – biochemical, biotinylated probe, 635/667 nm fluorescence, primary screen (AID 1100); settings: small-molecule microarray, higher = more signal
[4] = change in splice reporter luminescence, either direction, cell-based, HEK293, spliceosome inhibition project, primary screen (AID 1101); settings: HEK293 splicing luciferase reporter, 24 h, higher = more signal, called active from +8 up or from −8 down;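 further: HEK293 cells carrying a splicing-competent luciferase reporter gene; test concentration not given here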
[5] = target: Fibroblast growth factor 10 (Homo sapiens) (UniProt O15520); test: compounds binding fibroblast growth factor 10 – biochemical, small-molecule microarray, 635 nm fluorescence, primary screen (AID 1102); settings: FGF10 binding, fluorescence 635 nm, higher = more signal
[6] = test system: glycogen synthase kinase-3 (GSK3A per assay name; protocol says GSK3B); test: compounds binding glycogen synthase kinase-3 – biochemical, small-molecule microarray, 635 nm fluorescence, GSK3A, primary screen (AID 1103); settings: fluorescence 635 nm, higher = more signal; further: the record names both GSK3A and GSK3B
[7] = target: Epidermal growth factor receptor (Homo sapiens) (UniProt P00533); test: compounds binding epidermal growth factor receptor – biochemical, small-molecule microarray, 635 nm fluorescence, primary screen (AID 1104); settings: EGFR binding, higher = more signal;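 further: score merges 667 nm emission intensity with spot signal to noise over triplicate slides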
[8] = target: Follistatin-related protein 3 (Homo sapiens) (UniProt O95633); test: compounds binding follistatin-related protein 3 – biochemical, small-molecule microarray, 635 nm fluorescence, primary screen (AID 1105); settings: FSTL3 binding, higher = more signal;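 further: score merges emission near 667 nm and signal to noise per printed spot across three slides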
[9] = target: Dickkopf-related protein 1 (Homo sapiens) (UniProt O94907); test: small molecules binding DKK1 protein – biochemical, small-molecule microarray, 635 nm fluorescence scan, primary screen (AID 1106); settings: higher = more signal;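 further: score merges emission near 667 nm with signal to noise over three replicate slides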
[10] = test system: Inhibin beta A chain (activin A); test: small molecules binding activin A – biochemical, small-molecule microarray, 635 nm fluorescence scan, primary screen (AID 1107); settings: INHBA, higher = more signal;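 further: mouse activin A protein probed at 4.33 µg/mL on printed slides; score merges bound-protein fluorescence near 667 nm with spot signal-to-noise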
[11] = test system: Human papillomavirus type 1a protein E7 (residues 44-93); test: small molecules binding HPV E7 44-93 – biochemical, small-molecule microarray, residues 44-93, 635 nm fluorescence, primary screen (AID 1108); settings: fluorescence 635 nm, higher = more signal;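 further: E7 fragment applied at 1 µg/mL in TBST for 1 h at 4 C; score combines spot fluorescence with its signal to noise ratio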
[12] = hepatitis C replication reporter changes, two-sided – Huh7 cells, luciferase reporter, HCV replication inhibitor project, primary screen (AID 1109); settings: Huh7 HCV replicon luciferase reporter, 48 h; higher = more signal;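 further: huh7 hepatoma cells harbouring a luciferase neomycin HCV replicon reporter; luciferase luminescence as measure of HCV replicon replication; test concentration not given here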
[13] = target: Left-right determination factor 2 (Homo sapiens) (UniProt O00292); test: small molecules binding LEFTY2 protein – biochemical, small-molecule microarray, 635 nm fluorescence scan, primary screen (AID 1110); settings: higher = more signal
[14] = target: Calmodulin-1 (Homo sapiens) (UniProt P0DP23); test: small molecules binding calmodulin-1 with EGTA – biochemical, small-molecule microarray, Cy5-labelled CALM1, profiling panel (AID 1111); settings: Cy5-CALM1 binding fluorescence, higher = more signal;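 further: labelled calmodulin applied in Tris saline Tween buffer holding calcium plus EGTA and DTT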
[15] = target: Calmodulin-1 (Homo sapiens) (UniProt P0DP23); test: small molecules binding Ca-loaded calmodulin-1 – biochemical, small-molecule microarray, Cy5-labelled CALM1, plus calcium, artefact control for SMM control-protein annotation, profiling panel (AID 1112); settings: Cy5-CALM1 binding fluorescence, higher = more signal;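 further: score merges spot fluorescence with signal to noise from triplicate slides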
[16] = probe aWnt5a binding to arrayed compounds – biochemical, biotinylated probe, 635/667 nm fluorescence, primary screen (AID 1113); settings: small-molecule microarray, higher = more signal;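 further: score merges 667 nm fluorescence intensity with signal-to-noise per printed feature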
[17] = probe aShh binding to arrayed compounds – biochemical, biotinylated probe, 635/667 nm fluorescence, primary screen (AID 1114); settings: small-molecule microarray, higher = more signal;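 further: probe is biotin-labelled aShh protein from a stem cell growth factor screen; measures binding of labelled protein to compounds printed on the slide; score merges feature fluorescence at 667 nm with signal-to-noise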
[18] = probe aNog binding to arrayed compounds – biochemical, biotinylated probe, 635/667 nm fluorescence, primary screen (AID 1115); settings: small-molecule microarray, higher = more signal;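 further: probe is biotinylated aNog protein used at 0.15 µg/mL for 1 h at 4 C; z-score combines 667 nm fluorescence of each spot with its signal to noise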
[19] = target: Torsin-1A-interacting protein 1 (Homo sapiens) (UniProt Q5JTV8); test: compound microarray binding of lysate hLAP1 – cell lysate, small-molecule microarray, COS7 lysate, 635/667 nm fluorescence, primary screen (AID 1116); settings: 635 nm fluorescence, higher = more signal
[20] = target: Alpha-bungarotoxin (Bungarus multicinctus) (UniProt P60615); test: compounds binding labelled alpha-BTX control protein – biochemical, small-molecule microarray, Alexa647 label, 635/667 nm fluorescence, artefact control for SMM control protein annotation, profiling panel (AID 1117); settings: alpha-BTX-A647 binding fluorescence, higher = more signal
Alpha-bungarotoxin (Bungarus multicinctus), sequence (P60615 whole entry, looked up): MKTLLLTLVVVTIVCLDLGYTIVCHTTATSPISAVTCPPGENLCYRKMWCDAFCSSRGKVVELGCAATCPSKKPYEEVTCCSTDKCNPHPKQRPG

Torsin-1A-interacting protein 1 (Homo sapiens), sequence (Q5JTV8 whole entry, looked up): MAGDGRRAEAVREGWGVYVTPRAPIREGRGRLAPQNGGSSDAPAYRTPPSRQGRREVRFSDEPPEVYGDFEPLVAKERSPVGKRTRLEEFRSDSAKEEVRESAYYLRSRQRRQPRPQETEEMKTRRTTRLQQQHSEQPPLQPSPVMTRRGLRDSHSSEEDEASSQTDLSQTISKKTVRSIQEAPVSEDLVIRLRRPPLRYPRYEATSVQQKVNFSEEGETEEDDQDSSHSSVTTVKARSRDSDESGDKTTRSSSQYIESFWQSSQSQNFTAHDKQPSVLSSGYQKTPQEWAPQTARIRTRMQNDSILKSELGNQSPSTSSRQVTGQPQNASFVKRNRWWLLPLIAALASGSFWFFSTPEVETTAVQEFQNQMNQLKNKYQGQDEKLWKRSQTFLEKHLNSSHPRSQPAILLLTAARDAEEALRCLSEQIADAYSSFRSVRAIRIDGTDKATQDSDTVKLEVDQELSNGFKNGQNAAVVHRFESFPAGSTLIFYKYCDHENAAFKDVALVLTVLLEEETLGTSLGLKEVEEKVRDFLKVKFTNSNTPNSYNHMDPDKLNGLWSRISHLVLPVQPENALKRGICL
Fibroblast growth factor 10 (Homo sapiens), sequence (O15520 whole entry, looked up): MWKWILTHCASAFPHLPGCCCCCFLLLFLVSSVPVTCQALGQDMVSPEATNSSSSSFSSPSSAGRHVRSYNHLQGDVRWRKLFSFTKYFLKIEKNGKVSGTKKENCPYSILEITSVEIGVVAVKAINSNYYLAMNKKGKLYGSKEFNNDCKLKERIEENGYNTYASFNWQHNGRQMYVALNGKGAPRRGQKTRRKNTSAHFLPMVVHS
Epidermal growth factor receptor (Homo sapiens), sequence (P00533 whole entry, looked up): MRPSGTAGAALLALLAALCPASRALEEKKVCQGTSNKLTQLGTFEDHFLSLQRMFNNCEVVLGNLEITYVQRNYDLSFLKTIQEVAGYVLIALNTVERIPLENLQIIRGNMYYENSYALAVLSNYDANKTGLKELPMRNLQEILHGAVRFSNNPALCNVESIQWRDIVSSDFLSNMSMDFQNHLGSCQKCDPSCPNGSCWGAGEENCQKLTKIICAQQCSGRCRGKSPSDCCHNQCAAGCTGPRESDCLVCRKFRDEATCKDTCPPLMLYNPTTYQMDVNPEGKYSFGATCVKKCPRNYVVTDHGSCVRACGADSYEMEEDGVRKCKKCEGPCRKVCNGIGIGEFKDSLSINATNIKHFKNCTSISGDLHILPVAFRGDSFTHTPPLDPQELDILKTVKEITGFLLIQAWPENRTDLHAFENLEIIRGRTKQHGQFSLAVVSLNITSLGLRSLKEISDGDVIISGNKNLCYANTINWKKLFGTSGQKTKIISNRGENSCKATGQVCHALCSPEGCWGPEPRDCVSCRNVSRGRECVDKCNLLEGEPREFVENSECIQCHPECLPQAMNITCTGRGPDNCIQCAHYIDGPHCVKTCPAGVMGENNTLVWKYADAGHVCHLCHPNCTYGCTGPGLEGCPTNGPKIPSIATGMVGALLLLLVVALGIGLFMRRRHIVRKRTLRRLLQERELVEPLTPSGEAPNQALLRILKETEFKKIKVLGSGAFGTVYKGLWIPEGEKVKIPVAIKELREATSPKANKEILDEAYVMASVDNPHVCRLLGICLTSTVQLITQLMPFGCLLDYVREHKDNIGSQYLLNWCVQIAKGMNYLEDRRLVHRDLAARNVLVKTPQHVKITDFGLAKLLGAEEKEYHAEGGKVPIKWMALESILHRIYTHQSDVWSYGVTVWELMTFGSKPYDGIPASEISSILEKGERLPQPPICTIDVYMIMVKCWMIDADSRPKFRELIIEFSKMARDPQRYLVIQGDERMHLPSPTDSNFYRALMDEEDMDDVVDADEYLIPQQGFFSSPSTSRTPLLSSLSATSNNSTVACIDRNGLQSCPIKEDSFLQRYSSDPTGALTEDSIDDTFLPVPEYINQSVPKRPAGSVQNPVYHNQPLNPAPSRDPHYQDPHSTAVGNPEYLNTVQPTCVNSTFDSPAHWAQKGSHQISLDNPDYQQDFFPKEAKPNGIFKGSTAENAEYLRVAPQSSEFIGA
Dickkopf-related protein 1 (Homo sapiens), sequence (O94907 whole entry, looked up): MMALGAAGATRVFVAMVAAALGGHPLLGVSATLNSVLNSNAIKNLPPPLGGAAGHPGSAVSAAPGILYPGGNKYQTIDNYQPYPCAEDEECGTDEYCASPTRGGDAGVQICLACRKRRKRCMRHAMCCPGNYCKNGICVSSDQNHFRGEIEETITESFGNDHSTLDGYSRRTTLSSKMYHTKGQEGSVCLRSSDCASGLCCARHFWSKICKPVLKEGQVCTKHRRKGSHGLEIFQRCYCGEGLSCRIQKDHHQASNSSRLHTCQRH
Follistatin-related protein 3 (Homo sapiens), sequence (O95633 whole entry, looked up): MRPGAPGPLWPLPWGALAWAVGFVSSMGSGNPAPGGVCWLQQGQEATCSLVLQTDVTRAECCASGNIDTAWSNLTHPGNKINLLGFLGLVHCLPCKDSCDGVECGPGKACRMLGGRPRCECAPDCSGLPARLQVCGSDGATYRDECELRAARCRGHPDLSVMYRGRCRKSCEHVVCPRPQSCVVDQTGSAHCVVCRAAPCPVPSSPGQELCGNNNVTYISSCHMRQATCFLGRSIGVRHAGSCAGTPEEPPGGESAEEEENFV
Left-right determination factor 2 (Homo sapiens), sequence (O00292 whole entry, looked up): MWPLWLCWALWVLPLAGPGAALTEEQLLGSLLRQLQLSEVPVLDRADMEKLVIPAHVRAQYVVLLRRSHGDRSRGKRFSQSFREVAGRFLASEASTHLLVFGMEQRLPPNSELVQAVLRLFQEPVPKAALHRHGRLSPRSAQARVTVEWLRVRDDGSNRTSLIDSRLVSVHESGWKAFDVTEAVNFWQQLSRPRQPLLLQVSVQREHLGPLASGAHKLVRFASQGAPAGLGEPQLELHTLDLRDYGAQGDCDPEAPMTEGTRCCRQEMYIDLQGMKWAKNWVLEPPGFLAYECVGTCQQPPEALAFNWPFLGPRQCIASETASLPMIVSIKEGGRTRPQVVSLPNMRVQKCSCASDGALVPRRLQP

Structure (SMILES) | composite z-score [1] | composite z-score [2] | composite z-score [3] | z-score [4] | composite z-score [5] | composite z-score [6] | composite z-score [7] | composite z-score [8] | composite z-score [9] | composite z-score [10] | composite z-score [11] | z-score [12] | composite z-score [13] | composite z-score [14] | composite z-score [15] | composite z-score [16] | composite z-score [17] | composite z-score [18] | composite z-score [19] | composite z-score [20]
COc1cc2c(cc1OC)CN(C(=O)[C@@H]1[C@H]3C(=O)O[C@H](c4ccccc4)[C@H](c4ccccc4)N3[C@H](c3ccccc3OCCO)[C@@]13C(=O)Nc1ccccc13)CC2 | 1.6 | -0.682 | -0.73 | -0.239 (inactive) | 0.748 | 1.29 | 0.0883 | 0.317 | -0.134 | 0.358 | 1.01 | -2.02 | 0.187 | 0.421 | 0.234 | 0.213 | -0.0213 | 0.0101 | -0.345 | 2.07
COC(=O)c1ccc(C#CC(NP(=O)(c2ccccc2)c2ccccc2)c2ccccc2)cc1 (stereo not given) | -0.179 | 1.2 | 1.38 | 5.42 (inactive) | 0.847 | -0.245 | 1.77 | 1.7 | 0.567 | 1.76 | 1.39 | -0.173 | -0.34 | 1.92 | 0.863 | 0.0381 | -0.519 | 1.59 | 0.403 | 2.89
COCCCNC(=O)[C@@]1(c2ccc([N+](=O)[O-])cc2)CC(=O)N(C2CCCCC2)[C@@H]1c1ccc(CO)cc1 | -0.463 | -0.86 | -0.67 | -0.748 (inactive) | 0.316 | 0.296 | -0.0545 | -0.186 | -0.296 | -0.395 | 0.361 | -0.558 | -0.256 | -0.702 | -0.762 | -0.418 | -0.8 | -0.811 | -0.218 | -0.374
Cc1ccc(N2C(=O)c3ccccc3[C@@H](C(=O)NCC(F)(F)F)[C@@H]2c2ccc(CO)cc2)nc1 | 1.72 | 0.476 | 1.22 | -1.08 (inactive) | -1.15 | -1.18 | -2.69 | -1.83 | -1.69 | -1.57 | -2.16 | 0.643 | -3.15 | -1.65 | -0.526 | -0.226 | -0.0626 | -0.3 | 0.153 | -1.81
CC(=O)NCCCC[C@@H]1NC(=O)[C@H]2C[C@@H](C(=O)NCCCCCCN(C)C)[C@@H](c3ccc(O)cc3)N2C1=O | 1.04 | -0.124 | 0.0091 | -0.808 (inactive) | 0.815 | 1.35 | 0.851 | 1.55 | 1.14 | 0.775 | 0.19 | 1.87 | 0.851 | -0.382 | -1.53 | -0.154 | 0.23 | 0.512 | 1.85 | 2.01
NC(=O)NCC#Cc1ccc2c(c1)[C@]1(C(=O)N2)[C@H](c2ccccc2OCCO)N2[C@H](c3ccccc3)[C@H](c3ccccc3)OC(=O)[C@H]2[C@@H]1C(=O)N1CCN(c2ncccn2)CC1 | 0.722 | 0.0815 | 0.542 | 0.222 (inactive) | 0.651 | 0.814 | 0.251 | 0.844 | 0.133 | 1.25 | 1.4 | -0.729 | 0.235 | 0.427 | 0.263 | -0.124 | 0.399 | -0.582 | 1.04 | 0.959
CC(C)N1CC=CC23O[C@@H]4/C=C\CCCOC(=O)C4[C@H]2C(=O)N(CCCCCO)[C@@H]3C1=O (stereo not given in full) | 0.21 | -0.195 | 0.632 | 0.0946 (inactive) | -0.655 | -1.42 | -1.97 | -1.04 | -1.09 | 0.213 | -1.46 | 0.0844 | -1.86 | -2.24 | -0.226 | -0.176 | -0.179 | 0.0403 | -1.04 | -2.08
COc1cc(CO)cc(I)c1O[C@H]1C=C(C(=O)NCCO)C[C@@H](N(CC2CCCCC2)C(=O)c2cc3ccccc3oc2=O)[C@@H]1O | -0.375 | -0.34 | -0.293 | -0.00607 (inactive) | 0.975 | 0.0996 | 0.6 | 0.797 | 0.174 | 0.14 | -0.376 | 0.806 | 0.252 | 0.0059 | -0.857 | -0.185 | -0.0904 | -0.446 | 0.646 | -0.431
COC(=O)[C@@]1(Cc2ccccc2CN=[N+]=[N-])N=C(c2ccc(OCCCO)cc2)O[C@H]1c1ccccc1N=[N+]=[N-] | 1.31 | 0.244 | 0.973 | -0.298 (inactive) | 0.752 | -0.381 | -0.0185 | -0.0661 | -0.608 | 0.948 | 1.02 | -1.53 | -0.453 | 0.173 | -0.17 | -0.129 | -0.203 | 2.32 | 0.0753 | 0.45
CC(C)CNC(=O)[C@@]1(C)c2ccccc2C(=O)N(Cc2ccc(OC(F)(F)F)cc2)[C@H]1c1ccc(CO)cc1 | -0.857 | 0.629 | 1.14 | 0.581 (inactive) | -0.494 | -0.694 | -1.15 | -0.877 | -0.973 | 0.159 | -1.2 | 0.173 | -1.22 | -0.381 | 0.787 | -0.147 | -0.0769 | 0.264 | 1.5 | -0.36
CCN1C(C)=C(C(=O)OC)[C@@H](c2ccccc2)N2C(=O)[C@@]3(C(=O)OC)O[C@@]12[C@@H]1C(=O)N(C)C(=O)[C@@H]13 | 0.736 | -0.0561 | -0.45 | -0.997 (inactive) | 1.25 | 0.622 | 0.471 | 1.41 | 1.1 | 0.613 | -0.592 | -0.0304 | 0.72 | 0.439 | -0.686 | -0.0882 | -0.283 | 0.372 | 0.426 | 1.19
